These results are taken from PubChem BioAssay.

Assay [1] in a line: antimalarial activity against Dd2 strain (AID 2302;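 active means growth inhibition above 50% at the single 2 µM test dose, taken to imply half-maximal potency below 2 µM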;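 further: 0% = DMSO untreated growth and 100% = chloroquine plus artemisinin killed control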). The conditions noted are these: P. falciparum Dd2 in RBCs, LDH growth readout, 72 h; at 2 µM; hits give high values.
For assay [2], the target named is L-lactate dehydrogenase (Plasmodium falciparum (isolate CDC / Honduras)) (UniProt Q27743). Nature of the assay: PfLDH activity inhibition – cell lysate, 3D7 strain, counter-screen for P. falciparum growth inhibition project (AID 2304).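 Further: 0% = vehicle and 100% = reference inhibitor.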 The conditions noted are these: P. falciparum 3D7 crude extract, LDH APAD/NBT absorbance; at 2 µM; hits give high values.
L-lactate dehydrogenase (Plasmodium falciparum (isolate CDC / Honduras)), sequence (Q27743 whole entry, looked up): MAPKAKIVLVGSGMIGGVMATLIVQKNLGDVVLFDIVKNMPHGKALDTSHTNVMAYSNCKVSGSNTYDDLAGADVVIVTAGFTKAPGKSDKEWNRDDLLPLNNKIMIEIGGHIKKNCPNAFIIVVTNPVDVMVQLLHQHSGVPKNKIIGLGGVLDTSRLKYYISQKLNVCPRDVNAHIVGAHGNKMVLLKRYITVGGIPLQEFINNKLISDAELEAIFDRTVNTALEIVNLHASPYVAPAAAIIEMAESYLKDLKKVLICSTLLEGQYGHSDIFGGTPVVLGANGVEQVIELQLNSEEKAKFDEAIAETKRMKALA
Assay [3] in a line: inhibition of 3D7 malaria parasite growth – strain 3D7 (AID 2306).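 Further: 0% = DMSO wells and 100% = chloroquine plus artemisinin control wells.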 The conditions noted are these: P. falciparum 3D7 erythrocytic growth, LDH absorbance, 72 h; at 2 µM; hits give high values.
Assay [4] deals with Calcium-dependent protein kinase 1 (Plasmodium falciparum (isolate 3D7)) (UniProt P62344). Description: PfCDPK1 kinase inhibitors, biochemical, TCAMS library (AID 1159585; cut-off not given, nearly all actives have IC50 up to about 0.98 µM;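 further: inhibitors leave more ATP so luminescence rises with inhibition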). To be noted: recombinant PfCDPK1, Kinase-Glo ATP depletion luminescence.
Calcium-dependent protein kinase 1 (Plasmodium falciparum (isolate 3D7)), sequence (P62344 whole entry, looked up): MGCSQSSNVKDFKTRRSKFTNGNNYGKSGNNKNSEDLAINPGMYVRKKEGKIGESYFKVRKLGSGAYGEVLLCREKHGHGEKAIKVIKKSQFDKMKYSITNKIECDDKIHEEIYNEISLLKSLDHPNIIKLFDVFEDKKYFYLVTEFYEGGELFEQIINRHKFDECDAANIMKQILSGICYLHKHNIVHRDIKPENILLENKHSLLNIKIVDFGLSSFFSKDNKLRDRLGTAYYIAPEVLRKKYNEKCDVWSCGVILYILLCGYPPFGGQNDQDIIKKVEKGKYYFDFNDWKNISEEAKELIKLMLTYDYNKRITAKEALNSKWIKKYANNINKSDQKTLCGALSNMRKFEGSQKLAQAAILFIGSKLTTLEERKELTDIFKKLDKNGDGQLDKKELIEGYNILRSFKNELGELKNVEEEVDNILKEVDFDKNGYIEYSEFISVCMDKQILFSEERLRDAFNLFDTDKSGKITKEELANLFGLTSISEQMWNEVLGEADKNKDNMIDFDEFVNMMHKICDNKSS
The target of assay [5] is Plasmodium falciparum protein kinase 6 (PK6, PF3D7_1337100) (UniProt Q8IDW1). Description: PfPK6 kinase inhibitors, biochemical, TCAMS library (AID 1159586). The conditions noted are these: recombinant PfPK6, Kinase-Glo ATP depletion luminescence.
Plasmodium falciparum protein kinase 6 (PK6, PF3D7_1337100), sequence (Q8IDW1 1-305): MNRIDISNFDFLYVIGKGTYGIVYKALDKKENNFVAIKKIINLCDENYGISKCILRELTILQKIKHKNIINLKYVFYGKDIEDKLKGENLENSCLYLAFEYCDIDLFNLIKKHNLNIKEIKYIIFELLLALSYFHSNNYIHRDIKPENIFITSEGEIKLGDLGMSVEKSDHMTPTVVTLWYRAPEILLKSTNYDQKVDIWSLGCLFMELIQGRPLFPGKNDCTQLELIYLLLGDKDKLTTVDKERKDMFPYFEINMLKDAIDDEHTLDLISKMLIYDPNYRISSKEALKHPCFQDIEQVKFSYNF
Assay [6] addresses Protein kinase 7 (PK7), Plasmodium falciparum 3D7 (PF3D7_0213400) (UniProt Q7YTF7). Description: inhibition of Plasmodium PK7 catalytic activity – biochemical, TCAMS antimalarial set, Kinase-Glo luminescence (AID 1159587). The conditions noted are these: recombinant PfPK7, Kinase-Glo ATP depletion luminescence.
In assay [7] the target is Calcium-dependent protein kinase 4 (Plasmodium falciparum (isolate 3D7)) (UniProt Q8IBS5). Nature of the assay: PfCDPK4 kinase inhibitors, biochemical, TCAMS library (AID 1159588; cut-off not given, nearly all actives have IC50 up to about 0.91 µM). To be noted: recombinant PfCDPK4, Kinase-Glo ATP depletion luminescence.
Calcium-dependent protein kinase 4 (Plasmodium falciparum (isolate 3D7)), sequence (Q8IBS5 whole entry, looked up): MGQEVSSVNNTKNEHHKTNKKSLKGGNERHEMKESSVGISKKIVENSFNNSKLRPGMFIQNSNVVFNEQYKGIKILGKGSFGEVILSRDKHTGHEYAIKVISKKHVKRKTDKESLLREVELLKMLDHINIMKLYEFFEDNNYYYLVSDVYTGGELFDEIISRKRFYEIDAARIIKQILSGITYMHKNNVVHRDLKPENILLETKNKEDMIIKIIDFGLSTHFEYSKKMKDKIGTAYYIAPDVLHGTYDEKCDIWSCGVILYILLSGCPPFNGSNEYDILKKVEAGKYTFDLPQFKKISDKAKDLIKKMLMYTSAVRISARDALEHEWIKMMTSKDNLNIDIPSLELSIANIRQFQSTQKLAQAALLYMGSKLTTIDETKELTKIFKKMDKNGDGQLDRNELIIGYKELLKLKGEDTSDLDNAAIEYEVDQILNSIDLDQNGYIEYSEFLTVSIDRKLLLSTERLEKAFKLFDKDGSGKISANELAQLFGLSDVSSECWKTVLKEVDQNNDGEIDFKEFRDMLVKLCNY

Unmarked numbers belong to inactive results. For part of these data: Entries with a potency or affinity are not part of this list. Active and inactive are the calls of the source. Unless noted, how the calls were made is not given here.

Protein kinase 7 (PK7), Plasmodium falciparum 3D7 (PF3D7_0213400), sequence (Q7YTF7 1-343): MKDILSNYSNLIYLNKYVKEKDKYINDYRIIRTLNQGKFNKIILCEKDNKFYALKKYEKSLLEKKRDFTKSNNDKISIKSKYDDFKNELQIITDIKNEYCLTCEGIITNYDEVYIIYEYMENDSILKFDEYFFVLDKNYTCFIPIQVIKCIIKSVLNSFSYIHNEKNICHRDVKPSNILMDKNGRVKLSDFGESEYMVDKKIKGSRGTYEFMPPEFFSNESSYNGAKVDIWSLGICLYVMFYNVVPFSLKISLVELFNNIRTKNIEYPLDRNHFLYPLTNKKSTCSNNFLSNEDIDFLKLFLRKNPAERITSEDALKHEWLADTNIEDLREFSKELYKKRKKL

As to `Clc1ccc(CNCCCCCCCNCc2ccc(Cl)c(Cl)c2)cc1Cl`, the growth inhibition in assay [1] was 49%; in assay [3], 99% (active). Also, the inhibition in assay [2] is -7%. Moreover, the result in assay [4], in assay [5], in assay [6] and in assay [7] was inactive.

On to `O=C(NCCCCN1CCN(c2nsc3ccccc23)CC1)c1ccccc1C(=O)NCCCCN1CCN(c2nsc3ccccc23)CC1`, for which the values for the growth inhibition in assay [1] and in assay [3] were 22% and 100% (active), respectively. Also, in assay [2], the inhibition was -8%. The result in assay [4], in assay [5], in assay [6] and in assay [7] was inactive.

As to `CCCOc1cc2c(cc1OCCC)C(C=Cc1ccc(Cl)cc1Cl)=NC(C)C2` (stereo unspecified), the growth inhibition in assay [1] was 75% (active); in assay [3] it was 90% (active). In addition, the inhibition in assay [2] was -5%. The result in assay [4], in assay [5], in assay [6] and in assay [7] was inactive.

`CCOC(=O)c1nc2ccc(SC3CCCCC3)cn2c1Br`: the growth inhibition in assay [1] is 3%; in assay [3] it was 86% (active). Also, in assay [2], the inhibition was 3%. The outcome in assay [4], in assay [5], in assay [6] and in assay [7] was inactive.

Regarding `CN(C)C(=S)N=Nc1c(O)[nH]c2ccccc12`, the growth inhibition is 96% (active) in assay [1] and 95% (active) in assay [3]. Also, in assay [2], the inhibition is 2%. Also, the outcome in assay [4], in assay [5], in assay [6] and in assay [7] was inactive.

In the case of `Nc1nc(N)c2c(Oc3cccc(Cl)c3)cccc2n1`, the results for the growth inhibition in assay [1] and in assay [3] were 7% and 97% (active), respectively. In addition, the inhibition in assay [2] was -7%. Moreover, the result in assay [4], in assay [5], in assay [6] and in assay [7] was inactive.

On to `Cc1ccc2ccncc2c1N`, for which the growth inhibition in assay [1] is 4%; in assay [3] it was 96% (active). Besides, the inhibition in assay [2] was -6%. Also, the result in assay [4], in assay [5], in assay [6] and in assay [7] was inactive.

For the molecule `Cc1nc2nc(N)nc(N)c2c(C)c1Cc1ccc(N)cc1`, the growth inhibition in assay [1] was -2%; in assay [3], 97% (active). The inhibition in assay [2] is -4%. The result in assay [4], in assay [5], in assay [6] and in assay [7] was inactive.

Turning to `COc1ccc2c(c1CNCCCCCCNCc1c(OC)ccc3c1CCCC3)CCCC2`, the growth inhibition in assay [1] was 7%; in assay [3], 94% (active). The inhibition in assay [2] was 6%. The result in assay [4], in assay [5], in assay [6] and in assay [7] was inactive.

Regarding `COc1cc(Cc2cnc(N)nc2N)cc(OCCCC(=O)O)c1OC`, the growth inhibition in assay [1] is -3%; in assay [3], 84% (active). Moreover, the inhibition in assay [2] is 3%. Besides, the result in assay [4], in assay [5], in assay [6] and in assay [7] was inactive.

As to `Nc1nc(N)c2cc(Cc3ccc([N+](=O)[O-])cc3)cnc2n1`, the growth inhibition is -3% in assay [1] and 91% (active) in assay [3]. Further, in assay [2], the inhibition was -2%. In addition, the result in assay [4], in assay [5], in assay [6] and in assay [7] was inactive.

For the molecule `CC(C)n1c(C(C)(C)C)cc2c3c(N)nc(N)nc3ccc21`, the growth inhibition in assay [1] was 99% (active); in assay [3], 100% (active). Also, in assay [2], the inhibition is -3%. Moreover, the outcome in assay [4], in assay [5], in assay [6] and in assay [7] was inactive.

Consider `Cc1cc(=O)c(-c2ccc(Oc3ccc(OC(F)(F)F)cc3)cc2)c(C)[nH]1`, for which the growth inhibition in assay [1] was 61% (active); in assay [3], 93% (active). Besides, the inhibition in assay [2] is 0%. Further, the outcome in assay [4], in assay [5], in assay [6] and in assay [7] was inactive.

Regarding `CC(CN=C(N)c1cccc(C(N)=NCC(C)Oc2cccc(C3CCCCC3)c2)n1)Oc1cccc(C2CCCCC2)c1` (stereo unspecified), the growth inhibition in assay [1] is 31%; in assay [3], 90% (active). For the same molecule, in assay [2], the inhibition is 2%. The outcome in assay [4], in assay [5], in assay [6] and in assay [7] was inactive.

Take `CC(C)Cn1cc2c(ccc3nc(N)nc(N)c32)n1`: the results for the growth inhibition in assay [1] and in assay [3] were 2% and 97% (active), respectively. Further, in assay [2], the inhibition was -2%. Moreover, the outcome in assay [4], in assay [5], in assay [6] and in assay [7] was inactive.

Regarding `CCCCNCCOc1ccc(-c2nc(-c3ccccc3)c(-c3ccccc3)[nH]2)cc1`, the growth inhibition in assay [1] was 34%; in assay [3], 100% (active). Also, the inhibition in assay [2] was -5%. For the same molecule, the result in assay [4], in assay [5], in assay [6] and in assay [7] was inactive.

In the case of `COc1ccc(Cc2cnc3nc(N)nc(N)c3c2C)cc1OC`, the growth inhibition in assay [1] was 97% (active); in assay [3], 93% (active). The inhibition in assay [2] is -5%. The result in assay [4], in assay [5], in assay [6] and in assay [7] was inactive.

Regarding `Cc1[nH]c(C)c(-c2ccc(Oc3ccc(S(C)=O)cc3)cc2)c(=O)c1Br` (stereo unspecified), the figures for the growth inhibition in assay [1] and in assay [3] were 64% (active) and 91% (active), respectively. Moreover, the inhibition in assay [2] was 0%. Further, the outcome in assay [4], in assay [5], in assay [6] and in assay [7] was inactive.
